# Measurements published in the supplement of paper PMC4166925.
# ± gives the standard deviation of the averaged measurements. The full ranking holds about 33,000 sequences; the median of “E-score (dimensionless, -0.5 to 0.5)” is about -0.046, and the highest 2% start at about 0.36. This excerpt belongs to a sample that is enriched for the highest values.
# System: T1, SpTbr T-box DNA-binding domain (GST fusion)
# T1 sequence: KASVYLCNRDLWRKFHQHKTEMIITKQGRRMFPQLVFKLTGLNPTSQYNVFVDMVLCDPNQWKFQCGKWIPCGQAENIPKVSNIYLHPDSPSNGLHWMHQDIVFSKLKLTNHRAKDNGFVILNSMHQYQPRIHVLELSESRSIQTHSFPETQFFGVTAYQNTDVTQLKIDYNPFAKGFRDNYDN
# Assay: PBM E-score of 8-mer (E-score (dimensionless, -0.5 to 0.5)); Tbr is Tbrain of the sea star Patiria miniata (Pm) or the sea urchin Strongylocentrotus purpuratus (Sp); higher = stronger binding preference
# Conditions: the construct has about 5 more residues each side
# How it was run: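 Each ungapped 8-mer received an enrichment E-score from the Universal PBM Analysis Suite, averaged over duplicate arrays. The proteins were Tbr T-box DNA-binding domains, covering the whole T-box plus about five flanking residues, fused to GST and expressed in BL21 E. coli at 20 °C before glutathione affinity purification. Universal Agilent oligonucleotide arrays were made double-stranded by primer extension and incubated with 200 nM protein in PBS (pH 7.5). The arrays were then scanned and quantified, and every 8-mer was scored from probe intensities.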
row,Sequence,PBM E-score of 8-mer
1,TAATATTA,-0.13 ± 0.033
2,CCGGACGA,-0.223 ± 0.017
3,GGTACCAA,-0.0861 ± 0.086
4,CTGTCAGA,0.207 ± 0.025
5,GGGGTACC,-0.1738 ± 0.00025
6,GGGGTGAC,0.293 ± 0.043
7,ATCGGCTG,0.0647 ± 0.039
8,ATCACAAA,0.106 ± 0.014
9,ACCTGTCT,0.104 ± 0.0037
10,GCTAACAA,0.293 ± 0.03
11,AACACCGT,0.243 ± 0.091
12,AGTCGACA,0.179 ± 0.051
13,CCGTGTCA,0.176 ± 0.013
14,CTTCTCAA,0.0891 ± 0.045
15,ACGCACCT,0.366 ± 0.0075
16,AAGGTTAG,-0.0571 ± 0.0011
17,GTTTCACA,0.38 ± 0.012
18,GTGCGAAC,0.4783 ± 0.00073
19,AGGTGTCG,0.486 ± 0.008
20,AACTCACG,0.00507 ± 0.019
21,AGCCAGAA,-0.268 ± 0.024
22,CATGCGAG,0.106 ± 0.012
23,ATTGCACA,0.121 ± 0.053
24,GGCGTGCA,0.0836 ± 0.055
25,GTACTATA,-0.112 ± 0.079

row,Sequence,PBM E-score of 8-mer
1,ATTACACC,0.358 ± 0.057
2,AGTGTTAA,0.436 ± 0.021
3,GCCCAATA,-0.142 ± 0.1
4,AGGTGGGC,-0.0803 ± 0.021
5,AACCTTCC,-0.169 ± 0.048
6,AAAAGATA,-0.0313 ± 0.063
7,GATCTCAA,0.0536 ± 0.028
8,GCGTGTTA,0.302 ± 0.018
9,CGACGCGA,0.159 ± 0.068
10,CCGACCTC,-0.148 ± 0.046
11,CCTCACGC,0.322 ± 0.036
12,TCGCAAAA,0.132 ± 0.0091
13,GCTGTCAC,0.326 ± 0.025
14,CATTCACG,0.238 ± 0.024
15,GTGCCCCA,-0.0876 ± 0.0044
16,GCTAGAAC,0.0971 ± 0.024
17,ACGTGTCT,0.204 ± 0.034
18,AAGTGTGC,0.3891 ± 0.00091
19,AATGCTGT,-0.0262 ± 0.063
20,CTAGGTGA,0.356 ± 0.026
21,GTCGACAA,0.275 ± 0.0098
22,ACTTACAC,0.251 ± 0.075
23,GATCCTCA,0.11 ± 0.055
24,CACCACCA,0.145 ± 0.0054
25,TATCTCAA,-0.0883 ± 0.013

row,Sequence,PBM E-score of 8-mer
1,CGGTGTGA,0.456 ± 0.0098
2,CCTGTTAA,0.168 ± 0.067
3,ATTGTCAC,0.399 ± 0.013
4,GAGTAAAC,-0.0192 ± 0.019
5,GAGTGCGC,-0.0493 ± 0.043
6,CTATGAGC,-0.1 ± 0.02
7,GGTGTCAA,0.4808 ± 0.0038
8,GGAAGCAA,-0.216 ± 0.074
9,ATGACAAC,0.222 ± 0.017
10,AACACTTA,0.386 ± 0.031
11,AAGGTCAC,0.164 ± 0.036
12,CACCTTAC,0.413 ± 0.017
13,ACGCGCGC,0.189 ± 0.056
14,CTTTTTTC,-0.0265 ± 0.039
15,CTCCTCTC,0.0391 ± 0.091
16,CGGAATGC,-0.214 ± 0.051
17,GTGACAAC,0.4467 ± 0.0025
18,ATGTGTCA,0.4671 ± 0.00078
19,GCTCCTAC,0.0646 ± 0.0047
20,AACACCCA,0.293 ± 0.035
21,GCTCGCAC,0.4252 ± 0.0014
22,GACAACAC,0.385 ± 0.0048
23,CCTGGGCG,0.118 ± 0.03
24,AGGCGTTA,0.434 ± 0.018
25,GCACCTGA,0.386 ± 0.0077

row,Sequence,PBM E-score of 8-mer
1,CCACACTA,0.279 ± 0.029
2,AGGCTTGG,-0.225 ± 0.031
3,ATGCACGC,-0.0415 ± 0.12
4,GATATAGC,0.118 ± 0.023
5,ACACCACC,0.365 ± 0.0069
6,AGGGTGTG,0.449 ± 0.011
7,CAGGTGCA,0.265 ± 0.028
8,AGTAGGTG,0.3972 ± 0.0024
9,CGCGACAA,0.309 ± 0.0049
10,CTCGGGCC,-0.167 ± 0.0065
11,GCAGCCAC,0.126 ± 0.026
12,CGGTGGAA,-0.0405 ± 0.033
13,CTCGCGCA,0.248 ± 0.021
14,TATGAACA,-0.0802 ± 0.022
15,CAGAGCAG,-0.246 ± 0.033
16,ATTCACGC,0.424 ± 0.0061
17,CGTCACAC,0.43 ± 0.011
18,ACGATGGA,-0.0806 ± 0.066
19,GCTCGCCA,0.231 ± 0.017
20,ACCTATTC,0.0131 ± 0.033
21,TGGTGACA,0.39 ± 0.0062
22,GGTGTCAC,0.475 ± 0.0052
23,CATTCGCA,0.384 ± 0.0068
24,TAAGAGCA,-0.252 ± 0.049
25,ATAACACG,0.303 ± 0.033

row,Sequence,PBM E-score of 8-mer
1,GGCGCGAA,0.463 ± 0.011
2,ACTCTCAC,0.285 ± 0.036
3,TAGGGGCA,-0.127 ± 0.04
4,GACACATA,0.359 ± 0.005
5,CCACCACC,0.101 ± 0.038
6,AAGCCCGG,-0.24 ± 0.028
7,GATACCCC,-0.273 ± 0.041
8,GAATAGCA,0.189 ± 0.0036
9,ATCGCAAC,0.232 ± 0.0099
10,GTCGCAAA,0.0958 ± 0.038
11,CGCTAACG,0.373 ± 0.0088
12,CGTGAGCA,0.105 ± 0.039
13,CCCTGTCG,-0.00439 ± 0.04
14,GATTCAGA,-0.233 ± 0.061
15,AGCGTGAC,0.3372 ± 0.0013
16,GCTTGTGA,0.202 ± 0.074
17,CGCGACCG,0.29 ± 0.031
18,ACGCACCG,0.0314 ± 0.086
19,CAGCTACG,-0.036 ± 0.0027
20,GAACTTAC,-0.0233 ± 0.034
21,AACCTCAC,0.182 ± 0.034
22,GATGTCCA,-0.22 ± 0.056
23,CTTAACCC,-0.000625 ± 0.011
24,AGTGTAAA,0.338 ± 0.049
25,CCTCGCAA,0.102 ± 0.077

row,Sequence,PBM E-score of 8-mer
1,GGCGCGCA,0.153 ± 0.047
2,TGCGCGAA,0.349 ± 0.036
3,CTTAGTGA,0.0752 ± 0.0019
4,ATCGTCAC,0.381 ± 0.011
5,GATGCAAA,0.0247 ± 0.033
6,CTCGCATC,0.129 ± 0.052
7,GCTTGACA,0.258 ± 0.034
8,GAAATGGA,-0.101 ± 0.0095
9,ACCACCAT,0.108 ± 0.082
10,AGGTGTAT,0.281 ± 0.011
11,ACCACCTG,0.224 ± 0.037
12,CCACACAA,0.0877 ± 0.025
13,CCCAACAC,0.343 ± 0.013
14,ATGGGAAC,-0.109 ± 0.011
15,CTCGTATA,-0.142 ± 0.0069
16,GGTAGGCA,-0.079 ± 0.028
17,CAGGTGAC,0.425 ± 0.013
18,ACGGTTAT,0.0286 ± 0.041
19,GGGGTCGA,-0.0352 ± 0.02
20,ACACCCCT,0.385 ± 0.013
21,GGTGAGGA,0.384 ± 0.0073
22,CGCGCCTA,0.356 ± 0.037
23,CCGACACC,0.438 ± 0.0068
24,AGCGACAC,0.332 ± 0.022
25,CTTTCACC,0.0179 ± 0.03

row,Sequence,PBM E-score of 8-mer
1,AAGGTGAT,0.384 ± 0.023
2,ACGTGTCA,0.458 ± 0.0068
3,AGCAACAA,0.1945 ± 0.00053
4,CGAGGTCC,-0.207 ± 0.017
5,TACCACGA,-0.00786 ± 0.00088
6,AGTGTTGC,0.346 ± 0.0099
7,AGTGTTAT,0.372 ± 0.045
8,GCAACAAC,0.0625 ± 0.016
9,AACAGGTA,0.0912 ± 0.072
10,CCACGTGC,0.114 ± 0.074
11,ATCTGTAG,-0.206 ± 0.018
12,AACCCCGC,0.136 ± 0.034
13,ATCCAGCC,-0.0901 ± 0.0022
14,AGTACTGA,-0.0534 ± 0.012
15,GCTCACAA,0.174 ± 0.018
16,AGTGCTGA,0.0461 ± 0.029
17,CGTTCACA,0.418 ± 0.0069
18,CACAGGGG,0.0864 ± 0.031
19,ACTTCACA,0.357 ± 0.02
20,ACTAACAG,0.1931 ± 0.00053
21,ACTTGCTG,-0.0473 ± 0.073
22,ACGGGCGG,-0.083 ± 0.0064
23,AACCTTTA,0.000765 ± 0.041
24,CGCATATC,-0.0822 ± 0.013
25,CGCTAAAC,0.187 ± 0.1

row,Sequence,PBM E-score of 8-mer
1,ATACCTAT,-0.0845 ± 0.068
2,ATCAAATA,-0.182 ± 0.015
3,CGAGGTGC,0.445 ± 0.0072
4,AATCCCAC,0.151 ± 0.013
5,CGGTGTTC,-0.0703 ± 0.07
6,TTGTGAAA,0.361 ± 0.04
7,CGAGGGGA,-0.0885 ± 0.018
8,CCCACGTA,-0.0631 ± 0.1
9,GAGCCCCA,-0.124 ± 0.065
10,GACGGGCC,-0.12 ± 0.046
11,AGAGAAAT,-0.0136 ± 0.08
12,ACGACACG,0.226 ± 0.042
13,AATCTCTC,-0.1 ± 0.11
14,AGGTGACT,0.276 ± 0.001
15,AGGTGCTA,0.4822 ± 0.0033
16,AACACATC,0.375 ± 0.012
17,ATCAGGTG,0.386 ± 0.015
18,CATCTCTA,-0.0506 ± 0.074
19,ACGTGGGC,-0.0975 ± 0.06
20,AACGCCTG,0.292 ± 0.006
21,AGGCGCGC,0.185 ± 0.039
22,ACAATTCA,0.163 ± 0.069
23,AAGCGAGG,0.115 ± 0.03
24,CTTAGCAA,0.0388 ± 0.079
25,AATGGGAA,-0.188 ± 0.032

row,Sequence,PBM E-score of 8-mer
1,GTCGCGTA,0.0514 ± 0.011
2,AGCACCCG,0.257 ± 0.011
3,CCGTTAGG,0.0143 ± 0.029
4,GAAGGTGC,0.41 ± 0.019
5,AAGTGAAA,0.209 ± 0.069
6,CATCACAA,0.204 ± 0.042
7,GACGTGCA,0.0705 ± 0.07
8,CAACCTAG,-0.0248 ± 0.069
9,CGGGGCTA,-0.315 ± 0.0072
10,CGTGAGAC,0.2491 ± 0.0021
11,ATCCACAG,-0.0171 ± 0.029
12,CACACGGC,0.151 ± 0.069
13,AAAGTGTA,0.112 ± 0.073
14,ACTCACCA,-0.0326 ± 0.014
15,ACAGGTGA,0.373 ± 0.0074
16,ATCGCACG,0.345 ± 0.027
17,GTCAACAA,0.333 ± 0.0095
18,CAGTGTGG,0.243 ± 0.043
19,ATGCGTGA,0.374 ± 0.0053
20,ACAAGTGT,0.381 ± 0.019
